# Assay outcomes from PubChem BioAssay.
# The full list was thinned out, with hits kept by preference.
# AmpC inh no detg = AmpC beta-lactamase inhibition without detergent; P00811; AmpC nitrocefin hydrolysis, absorbance 480 nm, 0.0001% Triton; Potency, µM (series often up to 57.1 µM), inactives show top-dose activity change, negative = inhibition, most hits filed as inhibitors; 0.52% of 330,000 active; AID 485341;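 further: potency means the concentration at half of the fitted maximal effect; plate controls were no compound for no effect and no enzyme for full effect; nearly all actives have a fitted effect of over 20% in size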
# Target sequence (P00811 whole entry, looked up): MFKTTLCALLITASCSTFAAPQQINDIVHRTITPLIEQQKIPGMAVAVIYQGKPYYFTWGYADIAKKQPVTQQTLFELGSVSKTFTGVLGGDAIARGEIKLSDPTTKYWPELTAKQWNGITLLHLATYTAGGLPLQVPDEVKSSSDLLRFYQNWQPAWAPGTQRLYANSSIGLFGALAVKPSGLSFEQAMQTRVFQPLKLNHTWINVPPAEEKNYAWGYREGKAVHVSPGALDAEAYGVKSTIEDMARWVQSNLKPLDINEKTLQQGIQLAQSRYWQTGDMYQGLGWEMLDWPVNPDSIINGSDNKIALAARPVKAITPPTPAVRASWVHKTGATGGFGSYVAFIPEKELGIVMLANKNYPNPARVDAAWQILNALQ
#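 AmpC (5.3 nM in the dispensed reagent) in 20 mM phosphate pH 7.0 with 0.01% (detergent screen) or 0.0001% Triton X-100 was preincubated with compounds for 15 min at room temperature. Nitrocefin was then added from an 800 uM solution, and hydrolysis was followed at 480 nm.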
# Shiga toxin inh = Shiga toxin inhibition; Vero cells, Shiga toxin protein synthesis inhibition reporter; inhibition, % at 38.7 µM; 9.2% of 290,000 active; in the data active means inhibition mostly above about 28%, no sharp cut-off; inactive means mostly below about 43%; further: 0% is about no effect
# SARS PLpro yeast = blocks SARS-CoV papain-like protease in a yeast assay. AID 485353. Potency, µM (doses to about 32.9 µM), without a hit: at the highest dose activity, positive = growth rescue, most hits filed as activators. 0.19% of 330,000 active. S. cerevisiae expressing SARS-CoV PLpro, growth rescue; calls by dose curve; further: potency means the concentration at half of the fitted maximal effect; 0% is about no effect; nearly all actives have a fitted effect of over 55% in size
# CHX counter = counter-screen for Shiga toxin inhibitors: cycloheximide protein synthesis inhibition | cell reporter, cycloheximide protein synthesis inhibition counterscreen | max response, % | 12% of 300,000 active; in the data active means max response mostly above about 13%, no sharp cut-off; inactive means mostly below about 14%; further: read at 38.3 µM for the half of the compounds with a filed dose; 0% is about no effect
# AMA1 RON2 block = inhibitors of Plasmodium falciparum AMA1-RON2 interaction; AlphaScreen AMA1-biotinylated RON2 peptide binding; Potency, µM (series often up to 58.2 µM), for the others: top-dose activity change, negative = inhibition, usual class: inhibitors; 0.2% of 360,000 active; AID 720542;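 further: potency means the concentration at half of the fitted maximal effect; 0% = vehicle wells and -100% = peptide control; nearly all actives have a fitted effect of over 45% in size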
#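 AMA1 (3D7) with his tag at 25 nM final met compounds first, then biotinylated RON2 peptide at 25 nM; detection used donor plus acceptor beads, 10 µg/mL apiece, read by AlphaScreen after 30 min at room temperature.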
# AmpC inh detg = blocks E. coli AmpC beta-lactamase in detergent assay | AmpC hydrolysis of nitrocefin, absorbance 480 nm, 0.01% Triton | 0.041% of 370,000 active | Potency, µM (series often up to 114 µM), inactives show at the highest dose activity change, negative = inhibition, actives largely listed as inhibitors | P00811;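 further: potency means the concentration at half of the fitted maximal effect; 0% = no-compound wells and -100% = no-enzyme wells; nearly all actives have a fitted effect of over 25% in size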
#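 AmpC (5.3 nM in the dispensed reagent) in 20 mM phosphate pH 7.0 with 0.01% (detergent screen) or 0.0001% Triton X-100 was preincubated with compounds for 15 min at room temperature. Nitrocefin was then added from an 800 uM solution, and hydrolysis was followed at 480 nm.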
# * = called active by the depositor; ? = inconclusive; . = no result given; + = active, no number; [ ] = dose if it differs, or a comment. Unless noted, the call rests on the fitted dose curve; in most records, active means well fitted curve in the direction sought with a large enough effect; inconclusive means small, poorly fitted or top-dose-only effect, or another doubt; inactive means no such curve, though single readings can be large; an effect the other way counts as inactive or inconclusive.
SMILES,AmpC inh no detg,Shiga toxin inh,SARS PLpro yeast,CHX counter,AMA1 RON2 block,AmpC inh detg
O=C(NC1=NCCS1)C1COc2ccccc2O1 (stereo not drawn),-15%,-24,-4%,-8,-5%,-2%
CC(NC(=O)C1CCC1)c1ccccc1 (stereo not drawn),-20%,5,2%,-3,-1%,1%
Cc1ccc(N=Cc2nc(-c3ccco3)oc2O)cc1,-12%,101*,-3%,29*,-4%,-12%
Cc1ccn(-c2ccc([N+](=O)[O-])cc2)n1,-6%,42*,-6%,12*,-21%,?
CC(C)N(C(=S)Nc1cc(S(=O)(=O)N2CCOCC2)ccc1Cl)c1ccccc1,-11%,-2,28%,-4,-11%,-11%
COc1ccc(N2CCN(C(=O)CNC(=O)c3nn(-c4ccc(OC)cc4)c(=O)c4ccccc34)CC2)cc1,99%,-2,1%,-3,-14%,?
O=C1CN(C(=O)COc2ccc(F)cc2Br)c2ccccc2N1,-21%,36*,1%,15,-2%,1%
CCOc1ccc(C(=O)OC(C)CN2CCCCC2)cc1 (stereo not drawn),-18%,26*,1%,10,-3%,-9%
Cc1cc(C(=O)N2CCCC2C(=O)O)c(C)o1 (stereo not drawn),16%,7,6%,1,-14%,?
COC(=O)C1=C(C(=O)OC)SC(=C2C(=S)C(C)(C)N(C(=O)C(C)C)c3ccccc32)S1,-9%,21,?,-2,-14%,6%
Cc1ccccc1COc1ccc(/C=N/NC(=O)c2nnn(-c3nonc3N)c2CN2CCC(C)CC2)cc1,-49%,24,14%,21*,21%,-7%
COc1ccc(/C=N/OC(=O)Nc2ccc(Cl)cc2)c(OC)c1,-40%,22,-6%,25*,4%,-6%
CC(C)=CCN1CCN(Cc2ccc(C)s2)CC1CCO (stereo not drawn),-21%,-2,0%,-3,8%,2%
CCOc1cc(/C=N\Nc2ncc(F)c(N3CCOCC3)n2)ccc1Oc1nc(Cl)ncc1F,74%,100*,2%,42*,23%,1%
O=C(Nc1ccc(N2CCCC2)cc1)c1cc([N+](=O)[O-])ccc1N1CCOCC1,-10%,-3,-6%,5,-7%,?
O=S(=O)(NCc1csc(-c2cccs2)n1)c1ccccc1,-48%,41,-1%,6.7*,-2%,7%
CCN(CC)c1ccc(/C=N/N2CCN(Cc3ccccc3)CC2)c(O)c1,-35%,-11,-3%,-3,?,-11%
Cc1ccccc1Nc1nc(N)nc(CN(C)Cc2ccccc2Cl)n1,1%,18,8%,31*,56%,-8%
COCCn1nnnc1CN1CCC(NC(=O)c2ccc(Br)cc2)CC1,-11%,2,-6%,2,5%,-9%
Cc1cccc(N2CCN(C(=O)C3CCC(=O)N(C4CC4)C3)CC2)c1C (stereo not drawn),32%,8,5µM*,9,-9%,-6%
Cc1ccc(S(=O)(=O)N/N=C/c2ccc(O)cc2O)cc1[N+](=O)[O-],-23%,58*,1%,18*,98%,1%
CCOC(=O)N1CCN(C(=O)CS(=O)(=O)Cc2nc(-c3ccccc3F)oc2C)CC1,29%,10,-2%,-2,17%,-12%
Cc1nc2ccccc2cc1C(=O)N/N=C/c1ccco1,-16%,-12,2%,2,-1%,7%
COc1ccc(/C(C)=N/Nc2nc3ccccc3nc2C)cc1OC,36%,57*,0%,34*,31%,-3%
O=c1oc2ccccc2cc1NCc1ccccc1O,-26%,123*,-41%,55*,0%,6%
SMILES,AmpC inh no detg,Shiga toxin inh,SARS PLpro yeast,CHX counter,AMA1 RON2 block,AmpC inh detg
O=C(Nc1ccc2ncccc2c1)c1cc(Cl)ccc1Cl,-3%,34,-5%,45*,0%,3%
CCC(CC)NC(=O)c1ccccc1Oc1ccccc1,-1%,-8,-3%,-2,25%,-11%
CCN1CCN(c2ccc(NC(=O)c3ccc(OC)c(S(=O)(=O)N4CCCC4)c3)cc2)CC1,40%,.,-4%,.,-15%,5%
CCOC(=O)CN1C(=O)S/C(=C/c2ccc(O)c([N+](=O)[O-])c2)C1=O,-25%,12,-45%,-2,-18%,-15%
O=C(Nc1nc2cc3c(cc2s1)OCO3)C1CC1,-26%,81*,-5%,24*,-7%,-7%
O=C(CNC(=O)c1ccccc1)Nc1ccsc1C(=O)O,-16%,7,0%,-2,-2%,4%
COc1cc(NC(=O)c2cc(-c3ccc(C)cc3)on2)cc(OC)c1OC,-24%,.,2%,11*,10%,?
C=CCNc1nc2ccccc2nc1NS(=O)(=O)c1cccc(C)c1,-24%,-4,-5%,5,17%,2%
Cc1cc(C=O)c(C)n1C1CCCCC1,1%,-2,4%,6,-6%,-3%
Cc1ccc(-c2nnc(COC(=O)c3cccs3)o2)cc1,-24%,80*,?,54*,9%,-3%
CC1(O)c2ccccc2C(=O)N1CCc1ccccc1F (stereo not drawn),-5%,66*,-5%,43*,-2%,-2%
O=C(OCn1nnc2ccccc2c1=O)c1ccc(N2CCOCC2)c([N+](=O)[O-])c1,56%,2,-21%,11,5%[2.32 µM],-17%
CCOc1ccc(N2C(=O)S/C(=C\c3cccn3C)C2=O)cc1,-28%,30,1%,10,-11%,2%
Cc1ccc(-c2nc(N)s[n+]2-c2ccccc2)cc1,-18%,91*,8%,81*,-7%,?
CC(C)CCOc1ccc(NC(=O)C2OC3OC(C)(C)OC3C3OC(C)(C)OC23)cc1 (stereo not drawn),-17%,15,4%,5,0%,-15%
CC(=O)Nc1ccc(NCc2ccc(C)s2)cc1,-20%,50*,-1%,21*,-9%,?
CC(C)COC(=O)/C(C#N)=C/c1c[nH]c2ccccc12,-21%,43,6%,18*,-5%,0%
COc1cccc(-c2csc(N3CCN(C(=S)Nc4ccc(Cl)cc4)CC3)n2)c1,-22%,75*,-8%,24*,13%,?
O=C(COc1ccc(F)cc1Br)NCC1(N2CCCCC2)CCCCC1,-2%,.,2%,.,0%,.
COc1ccc(/C=C/C(=O)O)cc1S(=O)(=O)N1CCc2ccccc21,-41%,2,2%,1,-10%,-6%
Cc1cc(=O)[nH]c(SCC2(O)C3CC4CC(C3)CC2C4)n1 (stereo not drawn),-7%,3,-5%,8,1%,4%
O=C(C1CCN(Cc2ccc(OCc3ccccc3)cc2)CC1)N1CCCC1,48%,38,-13%,27*,-16%,-4%
Brc1ccc(CNc2ccc3ncccc3c2)cc1,-35%,42*,-11%,30*,9%,-15%
